The text below walks through data of PubChem BioAssay (Tox21).

Structures are written as SMILES. Values joined by “and” are separate entries in the source; they are usually repeats but may differ in a detail not shown here. Equal values may be shown once. Records with an inconclusive call do not appear. The source holds several records for some structures; these can differ, active in one and inactive in another. Active and inactive are the calls of the source. The call rests on the fitted dose curve.
On the % scale 0 is the no-effect control and ±100 the full control effect; potency means the concentration at half of the fitted maximal effect.

The experiment can be described thus: qHTS assay to identify small molecule agonists of the progesterone receptor (PR) signaling pathway - cell viability counter screen (AID 1346799). Further: nearly all actives have a fitted effect of over 45% in size. The note with it: PR-UAS-bla HEK293T viability, CellTiter-Glo luminescence, 16 h; series mostly up to 92.4 µM; activity change, negative = cytotoxicity: at the top concentration. From the text:
National Center for Advancing Translational Sciences [NCATS]
NIH Chemical Genomics Center [NCGC]
U.S. Environmental Protection Agency [EPA]
National Institutes of Environmental Health Sciences [NIEHS]
National Toxicology Program [NTP]
U.S. Food and Drug Administration [FDA]
Progesterone receptor (PR), a nuclear hormone receptor, plays an important role in development, metabolic homeostasis and reproduction. It is activated by the steroid hormone progesterone. Endocrine disrupting chemicals (EDCs) and their interactions with steroid hormone receptors like PR causes disruption of normal endocrine function. To identify the compounds that stimulate PR signaling, a PR-UAS-bla GripTite cell line i.e. PR-UAS-bla HEK293T (Invitrogen, Carlsbad, CA, USA) containing a beta-lactamase reporter gene under the control of an UAS response element was used to screen Tox21 10K compound library. The cytotoxicity of the Tox21 compound library against the PR-bla cell line was tested in parallel by measuring the cell viability using CellTiter-Glo assay in the same wells.
Tox21 Assay Protocol Summary:
PR-UAS-bla HEK293T cells were dispensed at 3,000 cells/5 uL of assay medium containing 2% charcoal stripped FBS per well into black wall/clear-bottom 1536-well plates using a Multidrop Combi (ThermoFisher Scientific, Waltham, MA) dispenser. After the assay plates were incubated at a 37C and 5% CO2 for 6 hr, 23 nL of compounds dissolved in DMSO, positive controls or DMSO only was transferred to the assay plate by a Pintool station (Kalypsys, San Diego, CA). The plates were incubated at 37C and 5% CO2 for 16 hr. Then 1 uL of LiveBLAzer B/G FRET substrate was added using a Flying Reagent Dispenser (FRD, Aurora Discovery, San Diego, CA), the plates were incubated at room temperature for 2 hours, and fluorescence intensity was measured by an Envision plate reader (PerkinElmer, Shelton, CT). For cell viability readout that measures cytotoxicity, 4 uL/well of CellTiter-Glo reagent was added into the assay plates using a FRD. After 30 min incubation at room temperature, the luminescence intensity in the plates was measured using a ViewLux (PerkinElmer) plate reader.
Background: Quantitative high-throughput screening tests each substance at several concentrations.
For the compound `COC12CC[C@@]3(C[C@@H]1C(C)(O)C(C)(C)C)[C@H]1Cc4ccc(O)c5c4[C@@]3(CCN1CC1CC1)[C@H]2O5` (stereo not given in full), the Potency was 38.3 µM (active).
Turning to `CC(C)(COCC1CO1)COCC1CO1` (stereo not given), the “activity change, negative = cytotoxicity” value was -11.6% (inactive).
For the compound `Nc1ccc(Cl)cc1C(=O)c1ccccc1`, the “activity change, negative = cytotoxicity” value is -2.45% (inactive).
On the same count and under the same terms, then `Cc1ccc(OP(=O)(Oc2ccccc2)Oc2ccccc2)cc1`, with 23.2% (inactive).
Turning to `C[C@H]1O[C@@H](O[C@H]2[C@@H](O)C[C@H](O[C@H]3[C@@H](O)C[C@H](O[C@H]4CC[C@@]5(C)[C@H](CC[C@@H]6[C@@H]5CC[C@]5(C)[C@@H](C7=CC(=O)OC7)CC[C@]65O)C4)O[C@@H]3C)O[C@@H]2C)C[C@H](O)[C@@H]1O`, the Potency is 77.4 nM (active) and 237 nM (active).
As for `CCc1ccccc1C`, the “activity change, negative = cytotoxicity” value is -0.666% (inactive).
For the compound `CC1CCC(C(C)C)C(OC(=O)c2ccccc2N)C1` (stereo not given), the Potency was 53.7 µM (active).
Consider `CCOP(=S)(OCC)SCCS(=O)(=O)CC`, for which the “activity change, negative = cytotoxicity” value is 0.362% (inactive).
Consider `C[As+](C)(C)CC(=O)[O-]`, for which the “activity change, negative = cytotoxicity” value is 7.9% (inactive).
For `N#Cc1ccccc1Cl`, the “activity change, negative = cytotoxicity” value was -3.85% (inactive).
For `Fc1cccc(Cl)c1CCl`, the “activity change, negative = cytotoxicity” value is 15.6% (inactive).
As to `ClC1=C(Cl)[C@]2(Cl)[C@@H]3[C@@H](Cl)[C@H](Cl)C[C@@H]3[C@@]1(Cl)C2(Cl)Cl`, the “activity change, negative = cytotoxicity” value is 19.4% (inactive).
`CN(C)C(=S)S`: the Potency entry was “inactive and 13.7 µM (active)”.
In the case of `FC(F)(F)c1cccc(C2=CCN(CCc3ccc4ccccc4c3)CC2)c1`, the “activity change, negative = cytotoxicity” value was -11.8% [at 42.5 µM] (inactive).
On the same count and under the same terms, then `COCC(=O)N(c1c(C)cccc1C)[C@H](C)C(=O)OC`, with 0% (inactive).
For `C[C@@H]1O[C@@H](O[C@H]2C[C@@H](O)[C@]3(CO)[C@H]4[C@H](O)C[C@]5(C)[C@@H](C6=CC(=O)OC6)CC[C@]5(O)[C@@H]4CC[C@]3(O)C2)[C@H](O)[C@H](O)[C@H]1O`, the Potency was 116 nM (active) and 168 nM (active).
For the compound `C[C@@H](Oc1ccc(Cl)cc1Cl)C(=O)O`, the “activity change, negative = cytotoxicity” value was -8.18% (inactive).
On to `C[C@@H]1CC[C@@]2(OC1)O[C@H]1[C@@H](O)[C@H]3[C@@H]4CC[C@H]5C[C@@H](O[C@@H]6O[C@H](CO)[C@H](O[C@@H]7O[C@H](CO)[C@@H](O)[C@H](O[C@@H]8OC[C@@H](O)[C@H](O)[C@H]8O)[C@H]7O[C@@H]7O[C@H](CO)[C@@H](O)[C@H](O[C@@H]8O[C@H](CO)[C@@H](O)[C@H](O)[C@H]8O)[C@H]7O)[C@H](O)[C@H]6O)[C@H](O)C[C@]5(C)[C@H]4CC[C@]3(C)[C@H]1[C@@H]2C`, for which the Potency was 14.5 µM (active).
Turning to `[Hg+2].[I-].[I-]`, the Potency was 5.45 µM (active).
Take `C[C@H]1CC[C@@H]2[C@@H](C)[C@H]3[C@H](C[C@H]4[C@@H]5CC=C6CC(O[C@@H]7O[C@H](CO)[C@H](O)[C@H](O[C@@H]8O[C@H](CO)[C@@H](O)[C@H](O)[C@H]8O)[C@H]7O[C@H]7O[C@@H](C)[C@H](O)[C@@H](O)[C@H]7O)CC[C@]6(C)[C@H]5CC[C@]34C)N2C1` (stereo not given in full): the Potency is 22.4 µM (active).
`CCCCCCCCCCCCCCCCCCn1cc[n+](C)c1`: the Potency was 30.5 µM (active).
As for `COc1ccc(N)cc1N`, the “activity change, negative = cytotoxicity” value is 39.6% (inactive).
On to `N#C/C=C/C#N`, for which the “activity change, negative = cytotoxicity” value is -4.4% (inactive).
For `CC(=[OH+])/C=C(/C)[O-].CC(=[OH+])/C=C(\C)[O-].CC(=[OH+])/C=C(\C)[O-].[Al]`, the “activity change, negative = cytotoxicity” value is 0.15% (inactive).
Turning to `CCC[CH2][Sn]([CH2]CCC)([CH2]CCC)[O]C(=O)c1ccccc1`, the Potency was 2.43 µM (active).
With `Brc1c(Br)c(Br)c(Oc2c(Br)c(Br)c(Br)c(Br)c2Br)c(Br)c1Br`, the activity change, negative = cytotoxicity is -0.672% [at 19 µM] (inactive).
As for `C[C@]12CC[C@H](O)C[C@H]1CC[C@@H]1[C@@H]2C[C@@H](O)[C@]2(C)[C@@H](C3=CC(=O)OC3)CC[C@]12O`, the Potency was 1.54 µM (active).
For the compound `CC(C)C(=O)Cl`, the “activity change, negative = cytotoxicity” value was -2.44% (inactive).
Consider `COC(=O)N(C(=O)N1COC2(C(=O)OC)Cc3cc(Cl)ccc3C2=N1)c1ccc(OC(F)(F)F)cc1` (stereo not given), for which the “activity change, negative = cytotoxicity” value was 0% [at 42.5 µM] (inactive).
For `CCOP(=S)(OCC)SCS(=O)(=O)CC`, the “activity change, negative = cytotoxicity” value was -13.3% (inactive).
`SCc1ccco1`: the “activity change, negative = cytotoxicity” value is 0% (inactive).
Consider `CCCCCCCCCCCCCC[P+](CCCCCC)(CCCCCC)CCCCCC` (tested in a mixture with another compound), for which the Potency was 27.3 µM (active).
With `CCCCCCCCCCCCCCCC[n+]1ccccc1`, the Potency is 50.8 µM (active) and 54.5 µM (active).
Consider `O=C(CCCN1CCC2(CC1)C(=O)NCN2c1ccccc1)c1ccc(F)cc1`, for which the “activity change, negative = cytotoxicity” value was 3.18% [at 42.5 µM] (inactive).
Consider `C[C@@H]1O[C@@H](O[C@@H]2C=C3CC[C@@H]4[C@H](CC[C@]5(C)[C@@H](c6ccc(=O)oc6)CC[C@]45O)[C@@]3(C)CC2)[C@H](O)[C@H](O)[C@H]1O`, for which the Potency is 0.0168 µM (active).
`CCCCCCCCCC[N+](C)(C)CCCCCCCCCC`: the Potency was 8.63 µM (active).
As for `O=CC(Br)(Br)Br`, the “activity change, negative = cytotoxicity” value was -3.33% (inactive).
With `COc1cc(N)c(Cl)cc1C(=O)NC1CN2CCC1CC2` (stereo not given), the “activity change, negative = cytotoxicity” value was -10.4% [at 42.5 µM] (inactive).
Still for that read-out and setting: then `N#CCCC(Br)(C#N)CBr` (stereo not given), with 2.33% (inactive); and `CN(C)CCc1c[nH]c2ccc(O)cc12`, with 0% (inactive).
